The campaign covered roughly 5,500 compounds. About 2,000 (36%) were called active. Inconclusive results (about 18%) are left out. No stated cut-off is given here; in the data, active means normalized growth mostly below about 0.91 (no sharp cut-off); inconclusive means no clear call, values can overlap the other calls; inactive means mostly above about 0.92. This is one part of the list.
Assay: chemical genetic growth profiling, strain panel (AID 1159580);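 further: tested at 20 µM; growth read once vehicle control cultures reached saturation at 30 °C; 1 = growth at the plate median or of vehicle wells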
Settings: S. cerevisiae deletion strains, growth OD

Measured: normalized growth

COc1ccc2c(c1)c(CC(=O)O)c(C)n2Cc1ccc(Cl)cc1
inactive: locus YAL013W, strain DEP1, stronger effect = lower value 0.994 | locus YAL040C, strain CLN3, stronger effect = lower value 0.96 | locus YCL061C, strain MRC1 (second series), stronger effect = lower value 1 | locus YDR150W, strain NUM1, stronger effect = lower value 1.02 | locus YDR363W, strain ESC2, stronger effect = lower value 0.972 | locus YER002W, strain NOP16, stronger effect = lower value 0.999 | locus YGR078C, strain PAC10, stronger effect = lower value 0.981 | locus YGR229C, strain SMI1, stronger effect = lower value 0.941 | locus YMR307W, strain GAS1, stronger effect = lower value 1 | locus YNL175C, strain NOP13, stronger effect = lower value 0.966 | locus YNL197C, strain WHI3, stronger effect = lower value 0.95 | locus YNL224C, strain SQS1, stronger effect = lower value 0.981 | locus YNL322C, strain KRE1, stronger effect = lower value 0.994 | locus YOR083W, strain WHI5 (second series), stronger effect = lower value 0.953 | locus YPL055C, strain LGE1, stronger effect = lower value 0.996 | locus YPL241C, strain CIN2, stronger effect = lower value 0.994

— PubChem BioAssay AID1159580 (chemical genetic matrix, 2015)
